The molecules below were run against Glucose transporter (Leishmania mexicana) (UniProt O61059) (assay: ST_JUDE_LEISH: Cytotoxicity at 2uM final concentration against transgenic Leishmania Mexicana promastigotes LmGT2 that are glucose transport deficient and complemented with the L. Mexicana glucose transporter 2. Activity is measured by DNA content using SYBR green in vitro).
Type: functional
Molecule `COc1cc(Cc2cnc(N)nc2N)ccc1OCc1ccc(F)c(F)c1` has an inhibition of 4.59%.
`CC1=C(C(=O)OC(C)C)C(c2ccccc2Cl)C2=C(CC(c3ccccc3)CC2=O)N1` (stereo not given) was tested, and the inhibition was 7.36%.
In the case of `CCOc1cc2ncnc(Nc3cc(Cl)c(Cl)c(Cl)c3)c2cc1OCC`, the inhibition was 1.59%.
`NC(=O)c1ccccc1Nc1nc(Nc2cc[nH]n2)ncc1Cl` showed an inhibition of 7.47%.
`CCNc1cc(C(=O)N[C@@H](Cc2ccccc2)[C@H](O)CNC2(CC)CCCCC2)cc(N2CCCCS2(=O)=O)c1` was tested, and the inhibition was -2.89%.
For `Cc1ccc(NC(=O)c2ccc(CN3CCCN(Cc4cccc(Cl)c4)CC3)cc2)cc1C`, the inhibition was 2.64%.
`NC(=O)c1cc2nc(NC3CCC3)nc(Nc3cccc4[nH]ncc34)c2[nH]1` was tested, and the inhibition was -1.17%.
`N#C/N=C(\NCCCCCCCCN/C(=N\C#N)NCCSCc1csc(N=C(N)N)n1)NCCCSc1csc(N=C(N)N)n1` showed an inhibition of 0.43%.
In the case of `Cc1ccc(C2(CN3CCC(NC(=O)c4n[nH]cc4Cl)CC3)CCCCC2)cc1`, the inhibition was -0.37%.
With `FC(F)(F)c1ccc2nccc(NCc3ccccc3)c2c1` the inhibition was 1.41%.
Work on `COC(=O)c1ccc(CCC(C)NCC(O)c2cccc(C(F)(F)F)c2)cc1` (stereo not given) yielded an inhibition of 3.23%.
In the case of `Cc1ccc(Cn2nc(Cl)c(N3CCCNCC3)cc2=O)cc1NC(=O)Nc1ccc(-c2ccccc2)cc1`, the inhibition was -1.28%.
`O=C(NCCCCN1CCC(c2ccc3c(c2OCCO)CCCC3)CC1)c1ccc2oc(-c3ccc(C(F)(F)F)cc3)cc2c1` showed an inhibition of 2.18%.
Work on `Cc1cnc(-c2ccc(NC(=O)c3coc4ccc(N5CC(C)N(C)C(C)C5)cc34)cc2)o1` (stereo not given) yielded an inhibition of 0.74%.
In the case of `CC(=O)N(C)C1CCN(Cc2cccc(-c3ccc(-c4nc5cc(C(F)(F)F)ccc5[nH]4)cc3)c2)C1` (stereo not given), the inhibition was 3.1%.
With `CN(C)C(=O)c1ccc(CN(Cc2ccc3c(c2)OCCO3)Cc2ccc3c(c2)OCO3)cc1` the inhibition was 3.97%.
`O=C(Nc1cccc(CN2CCN(C(=O)c3ccccc3)CC2)c1)c1cccs1` showed an inhibition of 3.92%.
Work on `CCc1ccc(CN2CCC(CNC(=O)c3cc(-c4ccccc4Cl)cs3)C2)cc1` (stereo not given) yielded an inhibition of 10.8%.
In the case of `N#Cc1ccc(-c2ccc(C(=O)NC3CCN(CCN4CCC(c5cn(CCO)c6ccccc56)CC4)CC3)cc2)cc1`, the inhibition was 1.44%.
With `CC(C)Cc1cn(-c2nc(-c3nc4ccccc4[nH]3)cs2)c2ccncc12` the inhibition was 3.29%.
Work on `O=C(NCc1cccs1)[C@H](Cc1ccccc1)Nc1ccnc(NCCc2ccccc2)n1` yielded an inhibition of -0.38%.
`Cc1cccc2nc(-c3ccc(-c4cccc(CNCc5cccc(N)c5)c4)cc3)[nH]c12` gave an inhibition of -1.02%.
Molecule `CC(C)(C)c1cc(C(=O)N2CCN(c3ccc(C(F)(F)F)cn3)CC2)n(Cc2ccc(F)cc2)n1` has an inhibition of -1.88%.
In the case of `O=C(Cc1ccc(NC(=O)c2ccc(O)c(-c3ccc(Cl)c(Cl)c3)c2)cc1)NCCc1ccc(Cl)c(Cl)c1`, the inhibition was -0.6%.
With `COc1cc(Cc2cnc(N)nc2N)cc(OCCCCCC(N)=O)c1OC` the inhibition was 1.17%.
In the case of `CC1(C)[C@H]2CC[C@@H](CNc3nc(NCCc4c[nH]cn4)nc(Nc4ccc5c(c4)OCO5)n3)[C@@H]1C2`, the inhibition was 0.68%.
`Cc1ccccc1C1CCN(C2CCC(NC(=O)/C=C/c3cccc(Cl)c3Cl)CC2)CC1` (stereo not given) was tested, and the inhibition was 4.18%.
`CCOC(=O)C1=C(C)N=c2sc(=Cc3cc(Cl)ccc3O)c(=O)n2C1c1ccc(OC)cc1` (stereo not given) was tested, and the inhibition was 0.91%.
For `Cc1nc(Nc2ccncc2)cc(-c2ccncc2)n1`, the inhibition was 2.92%.
Work on `Cc1ccc2[nH]c(/C=C/c3cccc4cc[nH]c34)nc2c1` yielded an inhibition of 0.48%.
`COc1ccc2nccc([C@@H](O)CN3CCC(NC(=O)c4ccc(OC)c(N)c4)CC3)c2c1` showed an inhibition of 11.5%.
`Cc1cccc2nc(-c3ccc(-c4cccc(NC(=O)NCc5ccc(F)cc5)c4)cc3)[nH]c12` showed an inhibition of 3.65%.
`CCN(CC)CCN(Cc1ccc(-c2ccc(C(F)(F)F)cc2)cc1)C(=O)Cn1c(/C=C/c2ccco2)nc(=O)c2ccccc21` gave an inhibition of -1.26%.
Molecule `CN(C)Cc1cccc(-c2ccc(Nc3nccc(NCC(O)c4ccccc4)n3)cc2)c1` (stereo not given) has an inhibition of 3.53%.
Work on `Cc1c(N=O)cc(C(C)(C)C)c(O)c1C(=O)Nc1ccc([N+](=O)[O-])cc1Cl` yielded an inhibition of -0.56%.
`CC(C)C1C(O)=C(c2ccc3ccccc3c2)C(=O)N1Cc1cccc(F)c1` (stereo not given) was tested, and the inhibition was 8.55%.
`Cc1cccc(C)c1/N=C1\NC(=S)N(c2cccc(Cl)c2)C12CCC(C(C)(C)C)CC2` (stereo not given) gave an inhibition of 0.24%.
Work on `c1ccc(-c2cccc(-c3ccccn3)n2)nc1` yielded an inhibition of 2.49%.
For `COc1ccc(-c2cccc(NC(=O)c3cccc(C#N)c3)c2)cc1CN1CCN(C)CC1`, the inhibition was 3.24%.
Work on `CCNC(=O)N1CCc2ccc(Oc3nc(NCc4ccccc4OC)ncc3C)cc2CC1` yielded an inhibition of 2.64%.
